The text below walks through data of PubChem BioAssay AID372 (MTDP, 2006).

Out of some 100,000 compounds screened, about 770 (0.77%) were called active. Cut-off read from the data, not from the text of the source: active = inhibition above about 50%; inactive = the rest. What follows is part of a selection rich in actives, with near analogues and random picks from the rest.

The test concerns the target Gag-Pol polyprotein (Human immunodeficiency virus type 1 group M subtype B (isolate HXB2)) (UniProt P04585). The experiment in a line: RNase H inhibition, HIV 1 Gag Pol polyprotein, FRET biochemical assay, screening (AID 372). Conditions: HIV-1 RT RNase H, FRET RNA/DNA substrate fluorescence; at 10 µM; active compounds read high.
With `O=C(O)COc1ccc(N2C(=O)CCC2=O)cc1`, the inhibition is 12% (inactive). Take `Cc1ccc(/C(O)=C/c2nc3ccccc3oc2=O)o1`: the inhibition was 54% (active).

For `CS(=O)(=O)N(CC(=O)NCCSCc1ccc(Cl)cc1)c1ccc(Cl)cc1`, the inhibition was 55% (active).

As to `CC1=CC(C)(C)N(C(=O)c2ccccc2)c2ccccc21`, the inhibition was 10% (inactive). On to `N#C/C(=C\c1ccc(OC(=O)c2ccc(Br)cc2)cc1)C(=O)Nc1cccc(Cl)c1`, for which the inhibition is 55% (active). Turning to `C=CCOC(=O)C1=C(C)N(CC)C(=O)NC1c1ccc([N+](=O)[O-])cc1` (stereo unspecified), the inhibition was 57% (active). As to `Cc1ccc(N2C(=O)/C(=C/c3ccco3)C(=O)NC2=S)cc1`, the inhibition is 9% (inactive).

On to `COc1cc(/C=C2/C(=O)NN(c3ccc(C)c(C)c3)C2=O)ccc1O`, for which the inhibition was 25% (inactive). The figure for `O=C(Nc1ccccc1Cl)ON=C1c2ccccc2-c2ccccc21` is 43% (inactive). Turning to `CC(C)COc1ccc(/C=C2\SC(=S)NC2=O)cc1`, the inhibition is 22% (inactive). Take `Cn1cc(/C=C2/SC(=O)N(c3ccccc3)C2=O)c2ccccc21`: the inhibition is 12% (inactive). In the case of `C=CCN1C(=O)/C(=C/c2ccc(N(C)C)cc2)SC1=S`, the inhibition was 17% (inactive). The figure for `O=[N+]([O-])c1ccc(Cl)cc1NC(c1ccccc1)c1ccccc1` is 12% (inactive). Take `Cc1ccc(C)c(NC(=S)NC(=O)c2ccc(C)c([N+](=O)[O-])c2)c1`: the inhibition was 33% (inactive). Take `O=C(COC(=O)c1ccccc1I)c1ccc2c(c1)OCCO2`: the inhibition is 57% (active).

For `Brc1ccc(Nc2nc3ccccc3nc2Nc2ccc(Br)cc2)cc1`, the inhibition is 55% (active). On to `O=C1/C(=C/c2ccc(O)c(O)c2)SC(=S)N1c1cccc(F)c1`, for which the inhibition was 84% (active). As to `O=C(c1ccc(Cl)c(Cl)c1)c1ccc(N2CCOCC2)c([N+](=O)[O-])c1`, the inhibition was 54% (active). In the case of `COc1ccc(-c2cccc(=O)o2)cc1`, the inhibition was 0% (inactive). For `O=C(COC(=O)c1ccc2c(c1)OCCO2)c1ccc(-c2ccccc2)cc1`, the inhibition is 14% (inactive).

Turning to `COc1ccccc1/C=C1/SC(=NCc2ccccc2)N(Cc2ccccc2)C1=O`, the inhibition is 28% (inactive). The figure for `O=C(O)c1ccc(C(=O)Nc2ccc(I)cc2)c(C(=O)O)c1` is 9% (inactive); for `CCOc1cc(/C=N/NC(=O)c2ccncc2)ccc1OC(=O)c1ccco1` it is 5% (inactive).

Regarding `COC(=O)C1=C(C)N(C)C(=O)NC1c1cc2c(cc1[N+](=O)[O-])OCO2` (stereo unspecified), the inhibition is 3% (inactive). For `COc1cc(C(=O)N/C(=C/c2cccc([N+](=O)[O-])c2)C(=O)Nc2ccc(C)cc2)cc(OC)c1OC`, the inhibition is 7% (inactive).

With `CCC(OC(=O)CN1C(=O)C(=O)c2ccccc21)C(=O)Nc1ccc(S(N)(=O)=O)cc1` (stereo unspecified), the inhibition was 12% (inactive). In the case of `O=C(COc1ccccc1Cl)Nc1cccc(S(=O)(=O)c2cccc(NC(=O)COc3ccccc3Cl)c2)c1`, the inhibition was 54% (active). The figure for `O=P(CCCO)(c1ccc(Cl)cc1)c1ccc(Cl)cc1` is 1% (inactive); for `O=C(Nc1ccc2nn(-c3ccc(Cl)cc3)nc2c1)c1ccc([N+](=O)[O-])cc1` it is 31% (inactive). In the case of `Cc1ccc(N2NC(=O)/C(=C/c3cc(I)cc(I)c3O)C2=O)cc1`, the inhibition was 0% (inactive). As to `COc1cccc(C(=O)NNC(=O)C2CCCO2)c1` (stereo unspecified), the inhibition is 4% (inactive). Then `Cc1ccccc1N1C(=O)/C(=C/c2ccc(I)o2)C(=O)NC1=S`, with 18% (inactive); and `O=C(NC(=S)Nc1cc([N+](=O)[O-])ccc1Cl)c1cccc2ccccc12`, with 51% (active).

For `Cc1ccc(/C=C2\SC(=Nc3ccc(F)cc3)NC2=O)o1`, the inhibition was 26% (inactive). Consider `Cc1cc(C)cc(OCCOc2ccc([N+](=O)[O-])cc2/C=C2\SC(=S)NC2=O)c1`, for which the inhibition is 38% (inactive). Regarding `CCOC(=O)C1=C(C)NC2=C(C(=O)CC(c3ccccc3)C2)C1c1cccc([N+](=O)[O-])c1` (stereo unspecified), the inhibition was 15% (inactive). Take `COc1cc(NC(=O)c2cccc(Cl)c2)ccc1NC(=O)c1cc2ccccc2o1`: the inhibition was 34% (inactive).

Take `CCc1cc(CC)c(/C=N/O)c(CC)c1/C=N/O`: the inhibition is 0% (inactive).

For `O=C(Nc1cc(Cl)cc(Cl)c1)c1ccc(-c2ccccc2[N+](=O)[O-])o1`, the inhibition was 59% (active). Turning to `Cc1ccc(N=C2NC(=O)/C(=C/c3ccc(-c4cc([N+](=O)[O-])ccc4Cl)o3)S2)cc1Cl`, the inhibition was 25% (inactive).

On to `O=C(/C=C/c1ccc(Cl)cc1)Nc1ccc(-c2nc3ccccc3o2)c(O)c1`, for which the inhibition was 20% (inactive). Consider `O=C(O)C1Nc2c(I)cccc2C2C=CCC12` (stereo unspecified), for which the inhibition is 30% (inactive). Then `COc1ccc(-c2ccccc2)cc1NCC1CC=CCC1` (stereo unspecified), with 21% (inactive); and `COc1ccc(/C=C2\SC(=S)N(C3CCCCC3)C2=O)cc1O`, with 5% (inactive); and `CC(C)c1ccccc1OCCCCN1CCCCC1`, with 8% (inactive). Take `COc1ccc(/C=N/NC(=O)c2ccn[nH]2)cc1COc1ccc(Cl)cc1Cl`: the inhibition was 5% (inactive). Then `CCN(CC)CCOc1ccccc1C`, with 3% (inactive); and `COc1ccccc1N1CCN(C(=O)c2ccc(CN(c3cc(Cl)ccc3C)S(=O)(=O)c3ccccc3)cc2)CC1`, with 1% (inactive).

As for `Oc1cccc(-c2nc(-c3ccccc3)c(-c3ccc(Br)cc3)[nH]2)c1`, the inhibition is 22% (inactive).

For `Cc1c(/C=C2/C(=O)NC(=O)N(Cc3ccco3)C2=O)c2ccccc2n1CC(N)=O`, the inhibition is 27% (inactive). With `CCOc1ccc(N2C(=O)/C(=C/c3cc(Br)c(O)c(OC)c3)C(=O)NC2=S)cc1`, the inhibition is 11% (inactive). `O=C(CSc1nc2ccccc2o1)c1ccc(-c2ccccc2)cc1`: the inhibition was 14% (inactive). For `COC(=O)C1=C(C(=O)OC)SC(=C2C(=S)C(C)(C)Nc3ccc(C)cc32)S1`, the inhibition is 28% (inactive). For `O=C(O)c1ccc(C(=O)Nc2ccccc2Br)c(C(=O)O)c1`, the inhibition is 54% (active). The figure for `COc1ccc(C(=O)NC(=S)Nc2nc(-c3cccc([N+](=O)[O-])c3)cs2)cc1Cl` is 54% (active). For the compound `CCOC(=O)C1=C(C)N=c2s/c(=C\c3ccc(-c4ccc(OC)cc4[N+](=O)[O-])o3)c(=O)n2C1c1ccc(SC)cc1` (stereo unspecified), the inhibition is 52% (active). On to `Cc1cc(/C=N/NC(=O)c2cc(Br)c(O)c(Br)c2)c(C)n1-c1cccc([N+](=O)[O-])c1`, for which the inhibition is 15% (inactive). With `CCOc1ccc(C(=O)Nc2ccc(-c3nc4cc(C)ccc4o3)cc2)cc1Cl`, the inhibition was 12% (inactive). The figure for `Cc1cc(/C=C2/SC(=S)NC2=O)c(C)n1-c1ccc(Cl)cc1` is 2% (inactive); for `O=C(Nc1ccc(NC(=O)c2cccc3ccccc23)cc1)c1ccccc1` it is 6% (inactive). With `O=C(N=NC(=O)c1ccccc1O)c1ccc(-n2c(O)c3ccccc3c2O)cc1`, the inhibition was 8% (inactive). As for `COC(=O)CSc1nc(N)c(C#N)c(-c2ccc(OC)cc2)c1C#N`, the inhibition is 4% (inactive).

For `COc1cccc(N2C(=O)NC(=O)/C(=C/c3ccc(OC)c4ccccc34)C2=O)c1`, the inhibition was 31% (inactive).

Consider `CC1(C)CC(=O)C=C(Nc2cc([N+](=O)[O-])ccc2N)C1`, for which the inhibition was 7% (inactive). `O=C(CN1C(=O)/C(=C/c2ccccc2Cl)SC1=S)Nc1nccs1`: the inhibition was 14% (inactive). As for `N#C/C(=C\Nc1ccccc1Cl)c1nc(-c2ccc(Br)cc2)cs1`, the inhibition is 2% (inactive). As for `CC1CCN(C(=O)CN2C(=O)c3cccc4cccc(c34)C2=O)CC1`, the inhibition was 7% (inactive). On to `CCOc1cc(C(=O)Nc2ccc(OC)c(Cl)c2)cc(OCC)c1OCC`, for which the inhibition was 8% (inactive). The figure for `COC(=O)c1ccc(NC(=O)c2ccc3c(c2)C(=O)N(c2cccc([N+](=O)[O-])c2)C3=O)cc1` is 10% (inactive); for `COc1ccc(CC(=O)N/N=C/c2ccc(-c3cc(Cl)ccc3C)o2)cc1` it is 74% (active); for `CC1=C(C#N)C(=O)NC(=O)/C1=C\c1ccc(-c2cccc(Cl)c2)o1` it is 33% (inactive).

Consider `NS(=O)(=O)c1ccc(CNC2CC(=O)N(CCc3ccccc3)C2=O)cc1` (stereo unspecified), for which the inhibition is 9% (inactive). Regarding `COc1ccc(C2CC(=O)C3=C(C2)Nc2ccccc2NC3c2cccc(Cl)c2Cl)cc1OC` (stereo unspecified), the inhibition was 16% (inactive). Take `CCCC(C)C(=O)Nc1cccc([N+](=O)[O-])c1C` (stereo unspecified): the inhibition is 11% (inactive). Turning to `Oc1ccc(/C=N/Nc2nncc(-c3ccccc3)n2)c(O)c1`, the inhibition is 23% (inactive). For the compound `CCOc1ccccc1OCCOc1ccc(C)cc1C(C)(C)C`, the inhibition is 17% (inactive). Consider `CCCOc1ccc(/C=C2\C(=O)N(c3ccc(S(N)(=O)=O)cc3)N=C2C)cc1OC`, for which the inhibition was 6% (inactive). Turning to `COc1ccc(-n2nnnc2C(=Cc2ccc(N(C)C)cc2)c2nnnn2-c2ccc(OC)cc2)cc1`, the inhibition is 9% (inactive). In the case of `O=C(Nc1cccc2ccccc12)c1ccccc1[N+](=O)[O-]`, the inhibition was 5% (inactive). As to `C#CCOc1ccc(/C=C2/C(=O)NC(=O)N(c3ccccc3F)C2=O)cc1`, the inhibition is 0% (inactive). As to `COc1ccc(Cl)cc1NC(=O)C(=O)NCc1ccc(C)cc1`, the inhibition was 30% (inactive). For `COc1ccc(-n2nc3cc(C)c(NC(=O)COc4ccc([N+](=O)[O-])cc4)cc3n2)cc1`, the inhibition is 6% (inactive). Take `CC(=O)Nc1ccc(-c2nc(-c3ccccc3)c3cc(NC(C)=O)ccc3n2)cc1`: the inhibition is 8% (inactive). In the case of `O=C(CSc1nc2ccc([N+](=O)[O-])cc2s1)c1ccc(Cl)cc1`, the inhibition is 11% (inactive). For the compound `O=C(NCCO)C(=O)Nc1ccc(Oc2ccccc2)cc1`, the inhibition is 6% (inactive).

Regarding `N#Cc1ccc(C=Nc2cc(Cl)cc(Cl)c2)cc1`, the inhibition is 11% (inactive). In the case of `CS(=O)(=O)N(CC(=O)NCCSCc1ccccc1Cl)c1ccc(Br)cc1`, the inhibition was 50% (active). Then `O=C(O)c1ccc(C(=O)Nc2ccccc2Oc2ccccc2)c(C(=O)O)c1`, with 6% (inactive); and `COc1ccc(CC(=O)Nc2ccc(Br)cc2F)cc1OC`, with 12% (inactive); and `Cc1cc2c(cc1Br)NC(=O)C2=O`, with 27% (inactive).

As to `COc1ccc(OCC(=O)Nc2sc3c(c2C(N)=O)CCCC3)cc1`, the inhibition was 41% (inactive). As for `N#Cc1c(-c2cccc(Br)c2)c(C#N)c2nc3ccccc3n2c1N`, the inhibition is 9% (inactive). Then `Cc1cccnc1NC(=O)Nc1cccc(F)c1`, with 7% (inactive); and `COc1cccc(OCCOc2c(Cl)cc(/C=C3/SC(=S)NC3=O)cc2OC)c1`, with 23% (inactive); and `CCOc1ccccc1NC(=O)c1c(NC(=O)c2ccco2)sc2c1CCC(C)C2` (stereo unspecified), with 7% (inactive). As to `Cc1cc(I)ccc1NC(=O)c1ccccc1F`, the inhibition is 8% (inactive).
